# Measurements from PubChem BioAssay (Tox21).
# Unmarked numbers belong to inactive results. Records with an inconclusive call do not appear. Where a call stands in place of a potency, no number is given. Active and inactive are the calls of the source. Calls come from the whole dose curve; as a rule, active = well fitted curve in the direction sought with a large enough effect in the repeat runs; inconclusive = weak or mixed curves; inactive = no such curve, though single readings can be large; an effect the other way counts as inactive or inconclusive.
# Columns and labels:
# [1] = A CellTox Green Cytotoxicity Assay to monitor cytotoxicity in HEK293 cells - 40 hour (AID 1224871); note: nearly all actives have a fitted effect of over 45% in size; note: potency is the fitted concentration of half-maximal effect
# Outline: (§1)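 Cells (HEK293, 600/well) and dye reagent are dispensed together. After 5 h at 37 C, 23 nL compound is pinned in. Plates stay at 37 C for 40 h with fluorescence read at 0h, 8h, 16h, 24h, 32h and 40h.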
# [2] = qHTS RealTime-Glo MT Cell Viability Assay in HEK293 cells - 16 hour (AID 1224872); note: top concentration of the series differs between compounds; nearly all actives have a fitted effect of over 50% in size
# Outline: (§2)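 Cells + reagent dispensed (600 cells/well, HEK293) → 5 h at 37 C/5% CO2 → 23 nL compound in DMSO pinned → 40 h at 37 C → luminescence read at 0, 8, 16, 24, 32, 40 h.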
# [3] = qHTS RealTime-Glo MT Cell Viability Assay in HepG2 cells - 8 hour (AID 1224873); note: nearly all actives have a fitted effect of over 55% in size
# Outline: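 HepG2 cells (600/well) mixed with RealTime-Glo MT reagent, settled 5 h at 37 C/5% CO2 before compound addition. Nonlytic NanoLuc luminescence from viable-cell prosubstrate reduction read repeatedly during 40 h treatment at 37 C.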
# [4] = qHTS RealTime-Glo MT Cell Viability Assay in HEK293 cells - 40 hour (AID 1224874); details: RealTime-Glo luminescence; max response: hits give low values; note: nearly all actives have a fitted effect of over 50% in size
# Outline: (§3)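 Real-time viability in HEK293: signal arises when living cells convert a prosubstrate for NanoLuc in the medium, so luminescence tracks viable cell number. Compound (23 nL, DMSO) added 5 h post-seeding; kinetic reads at 0–40 h, 37 C.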
# [5] = A CellTox Green Cytotoxicity Assay to monitor cytotoxicity in HEK293 cells - 24 hour (AID 1224875); note: nearly all actives have a fitted effect of over 45% in size; note: potency is the fitted concentration of half-maximal effect; for activity change: series mostly up to about 77 µM
# Outline: as §1
# [6] = A CellTox Green Cytotoxicity Assay to monitor cytotoxicity in HepG2 cells - 16 hour (AID 1224876); note: nearly all actives have a fitted effect of over 45% in size; note: potency is the fitted concentration of half-maximal effect
# Outline: (§4)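 Cells and non-lytic dye reagent are dispensed together (600 HepG2 cells/well) and incubated 5 h before DMSO compound transfer. Kinetic fluorescence is then recorded in the same wells during 40 h at 37 C.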
# [7] = qHTS RealTime-Glo MT Cell Viability Assay in HepG2 cells - 32 hour (AID 1224877); note: nearly all actives have a fitted effect of over 55% in size
# Outline: (§5)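 Real-time, nonlytic viability: 600 HepG2 cells/well mixed with NanoLuc enzyme plus prosubstrate; 5 h settle, compound (DMSO) added by pintool; luminescence monitored over 40 h at 37 C.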
# [8] = A CellTox Green Cytotoxicity Assay to monitor cytotoxicity in HepG2 cells - 24 hour (AID 1224878); note: nearly all actives have a fitted effect of over 45% in size; note: potency is the fitted concentration of half-maximal effect
# Outline: as §4
# [9] = A CellTox Green Cytotoxicity Assay to monitor cytotoxicity in HepG2 cells - 40 hour (AID 1224879); note: nearly all actives have a fitted effect of over 40% in size; note: potency is the fitted concentration of half-maximal effect
# Outline: as §4
# [10] = qHTS RealTime-Glo MT Cell Viability Assay in HEK293 cells - 0 hour (AID 1224880)
# Outline: as §3
# [11] = A CellTox Green Cytotoxicity Assay to monitor cytotoxicity in HEK293 cells - 32 hour (AID 1224881); note: nearly all actives have a fitted effect of over 40% in size; note: potency is the fitted concentration of half-maximal effect
# Outline: as §1
# [12] = A CellTox Green Cytotoxicity Assay to monitor cytotoxicity in HepG2 cells - 0 hour (AID 1224882); note: nearly all actives have a fitted effect of over 35% in size; note: potency is the fitted concentration of half-maximal effect
# Outline: as §4
# [13] = A CellTox Green Cytotoxicity Assay to monitor cytotoxicity in HepG2 cells - 32 hour (AID 1224883); note: nearly all actives have a fitted effect of over 50% in size; note: potency is the fitted concentration of half-maximal effect
# Outline: as §4
# [14] = A CellTox Green Cytotoxicity Assay to monitor cytotoxicity in HEK293 cells - 8 hour (AID 1224884); note: nearly all actives have a fitted effect of over 35% in size; note: potency is the fitted concentration of half-maximal effect
# Outline: as §1
# [15] = qHTS RealTime-Glo MT Cell Viability Assay in HepG2 cells - 16 hour (AID 1224885); note: nearly all actives have a fitted effect of over 50% in size
# Outline: as §5
# [16] = qHTS RealTime-Glo MT Cell Viability Assay in HEK293 cells - 24 hour (AID 1224886)
# Outline: as §2
# [17] = qHTS RealTime-Glo MT Cell Viability Assay in HEK293 cells - 8 hour (AID 1224887)
# Outline: as §3
# [18] = A CellTox Green Cytotoxicity Assay to monitor cytotoxicity in HEK293 cells - 16 hour (AID 1224888); note: nearly all actives have a fitted effect of over 35% in size; note: potency is the fitted concentration of half-maximal effect
# Outline: as §1
# [19] = qHTS RealTime-Glo MT Cell Viability Assay in HepG2 cells - 0 hour (AID 1224889); note: nearly all actives have a fitted effect of over 50% in size
# Outline: as §5
# [20] = A CellTox Green Cytotoxicity Assay to monitor cytotoxicity in HepG2 cells - 8 hour (AID 1224890); note: nearly all actives have a fitted effect of over 45% in size
# Outline: as §4
compound,measurement,setting,value
CCOC(=O)CS,Potency,[1],inactive
same,Potency,[2],inactive
same,outcome,[3],inactive
same,max response,[4],-5.88%
same,Potency,[5],inactive
same,Potency,[6],inactive
same,Potency,[7],inactive
same,Potency,[8],inactive
same,Potency,[9],inactive
same,outcome,[10],inactive
same,Potency,[11],inactive
same,Potency,[12],inactive
same,Potency,[13],inactive
same,Potency,[14],inactive
same,outcome,[15],inactive
same,Potency,[16],inactive
same,Potency,[17],inactive
same,Potency,[18],inactive
same,Potency,[19],inactive
same,Potency,[20],inactive
CC(C)NCC(O)COc1ccc(CCOCC2CC2)cc1 (configuration not stated),Potency,[1],inactive
same,Potency,[2],inactive
same,outcome,[3],inactive
same,max response,[4],-6.16%
same,Potency,[5],inactive
same,Potency,[6],inactive
same,Potency,[7],inactive
same,Potency,[8],inactive
same,Potency,[9],inactive
same,outcome,[10],inactive
same,Potency,[11],inactive
same,Potency,[12],inactive
same,Potency,[13],inactive
same,Potency,[14],inactive
same,outcome,[15],inactive
same,Potency,[16],inactive
same,Potency,[17],inactive
same,Potency,[18],inactive
same,Potency,[19],inactive
same,Potency,[20],inactive
CC/C=C\CCOC(=O)C(C)C,Potency,[1],inactive
same,Potency,[2],inactive
same,outcome,[3],inactive
same,max response,[4],-2.11%
same,Potency,[5],inactive
same,Potency,[6],inactive
same,Potency,[7],inactive
same,Potency,[8],inactive
same,Potency,[9],inactive
same,outcome,[10],inactive
same,Potency,[11],inactive
same,Potency,[12],inactive
same,Potency,[13],inactive
same,Potency,[14],inactive
same,outcome,[15],inactive
same,Potency,[16],inactive
same,Potency,[17],inactive
same,Potency,[18],inactive
same,Potency,[19],inactive
same,Potency,[20],inactive
CN1[C@@H]2CC[C@H]1CC(OC(=O)c1c[nH]c3ccccc13)C2 (some centres not stated),Potency,[1],inactive
same,Potency,[2],inactive
same,outcome,[3],inactive
same,max response,[4],4.75%
same,Potency,[5],inactive
same,Potency,[6],inactive
same,Potency,[7],inactive
same,Potency,[8],inactive
same,Potency,[9],inactive
same,outcome,[10],inactive
same,Potency,[11],inactive
same,Potency,[12],inactive
same,Potency,[13],inactive
same,Potency,[14],inactive
same,outcome,[15],inactive
same,Potency,[16],inactive
same,Potency,[17],inactive
same,Potency,[19],inactive
same,Potency,[20],inactive
CCN(CC)CC1CCCCN1CC(=O)N1c2ccccc2C(=O)Nc2cccnc21 (configuration not stated),Potency,[1],inactive
same,Potency,[2],inactive
same,outcome,[3],inactive
same,max response,[4],0.471%
same,Potency,[5],inactive
same,Potency,[6],inactive
same,Potency,[7],inactive
same,Potency,[8],inactive
same,Potency,[9],inactive
same,outcome,[10],inactive
same,Potency,[11],inactive
same,Potency,[12],inactive
same,Potency,[13],inactive
same,Potency,[14],inactive
same,outcome,[15],inactive
same,Potency,[16],inactive
same,Potency,[17],inactive
same,Potency,[18],inactive
same,Potency,[19],inactive
same,Potency,[20],inactive
CC1(C)S[C@@H]2[C@H](NC(=O)C(C(=O)O)c3ccccc3)C(=O)N2[C@H]1C(=O)O (some centres not stated),Potency,[1],inactive
same,Potency,[2],inactive
same,outcome,[3],inactive
same,max response,[4],-0.907%
same,Potency,[5],inactive
same,Potency,[6],inactive
same,Potency,[7],inactive
same,Potency,[8],inactive
same,Potency,[9],inactive
same,outcome,[10],inactive
same,Potency,[11],inactive
same,Potency,[12],inactive
same,Potency,[13],inactive
same,Potency,[14],inactive
same,outcome,[15],inactive
same,Potency,[16],inactive
same,Potency,[17],inactive
same,Potency,[18],inactive
same,Potency,[19],inactive
same,Potency,[20],inactive
C[C@@H]1CN(c2c(F)c(N)c3c(=O)c(C(=O)O)cn(C4CC4)c3c2F)C[C@H](C)N1,cytotoxicity increase,[1],6.32% [at 15.8 µM]
same,"activity change, negative = cytotoxicity",[2],-1.59% [at 15.8 µM]
same,"viability change, negative = cytotoxic",[3],0.974% [at 15.8 µM]
same,max response,[4],-0.345%
same,activity change,[5],"0.48% [at 15.8 µM, hits give high values]"
same,cytotoxicity increase,[6],-2.88% [at 15.8 µM]
same,"activity change, negative = cytotoxic",[7],1.06% [at 15.8 µM]
same,cytotoxicity,[8],-3.54% [at 15.8 µM]
same,cytotoxicity increase,[9],-1.78% [at 15.8 µM]
same,"activity change, negative = cytotoxicity",[10],-2.5% [at 15.8 µM]
same,cytotoxicity increase,[11],5.84% [at 15.8 µM]
same,cytotoxicity,[12],5.9% [at 15.8 µM]
same,cytotoxicity increase,[13],-7.06% [at 15.8 µM]
same,cytotoxicity increase,[14],-0.635% [at 15.8 µM]
same,"activity change, negative = cytotoxic",[15],0.182% [at 15.8 µM]
same,"activity change, negative = cytotoxicity",[16],4.31% [at 15.8 µM]
same,"activity change, negative = cytotoxicity",[17],0.0014% [at 15.8 µM]
same,activity change,[18],"-0.126% [at 15.8 µM, hits give high values]"
same,"activity change, negative = cytotoxicity",[19],5.84% [at 15.8 µM]
same,cytotoxicity increase,[20],0.794% [at 15.8 µM]
O=C(O)[C@@H]1CSCN1,Potency,[1],inactive
same,Potency,[2],inactive
same,outcome,[3],inactive
same,max response,[4],2.01%
same,Potency,[5],inactive
same,Potency,[6],inactive
same,Potency,[7],inactive
same,Potency,[8],inactive
same,Potency,[9],inactive
same,outcome,[10],inactive
same,Potency,[11],inactive
same,Potency,[12],inactive
same,Potency,[13],inactive
same,Potency,[14],inactive
same,outcome,[15],inactive
same,Potency,[16],inactive
same,Potency,[17],inactive
same,Potency,[18],inactive
same,Potency,[19],inactive
same,Potency,[20],inactive
CC(C)(C)c1ccc(OC(=O)c2ccccc2O)cc1,Potency,[1],inactive
same,Potency,[2],inactive
same,outcome,[3],inactive
same,max response,[4],-15.3%
same,Potency,[5],inactive
same,Potency,[6],inactive
same,Potency,[7],inactive
same,Potency,[8],inactive
same,Potency,[9],inactive
same,outcome,[10],inactive
same,Potency,[11],inactive
same,Potency,[12],inactive
same,Potency,[13],inactive
same,Potency,[14],inactive
same,outcome,[15],inactive
same,Potency,[16],inactive
same,Potency,[17],inactive
same,Potency,[18],inactive
same,Potency,[19],inactive
same,Potency,[20],inactive
COC(=O)c1ccc(OC)cc1,Potency,[1],inactive
same,Potency,[2],inactive
same,outcome,[3],inactive
same,max response,[4],0.622%
same,Potency,[5],inactive
same,Potency,[6],inactive
same,Potency,[7],inactive
same,Potency,[8],inactive
same,Potency,[9],inactive
same,outcome,[10],inactive
same,Potency,[11],inactive
same,Potency,[12],inactive
same,Potency,[13],inactive
same,Potency,[14],inactive
same,outcome,[15],inactive
same,Potency,[16],inactive
same,Potency,[17],inactive
same,Potency,[18],inactive
same,Potency,[19],inactive
same,Potency,[20],inactive
Cc1ccc(C=O)s1,Potency,[1],43.6 µM (active)
same,Potency,[2],inactive
same,outcome,[3],inactive
same,max response,[4],5.96%
same,Potency,[5],43.6 µM (active)
same,Potency,[6],27.5 µM (active)
same,Potency,[7],inactive
same,Potency,[8],38.9 µM (active)
same,Potency,[9],27.5 µM (active)
same,outcome,[10],inactive
same,Potency,[11],43.6 µM (active)
same,Potency,[12],43.6 µM (active)
same,Potency,[13],38.9 µM (active)
same,Potency,[14],43.6 µM (active)
same,Potency,[16],inactive
same,Potency,[17],inactive
same,Potency,[18],38.9 µM (active)
same,Potency,[19],inactive
O=[N+]([O-])c1nccn1CO[C@@H](CO)[C@H](O)CO,Potency,[1],inactive
same,Potency,[2],inactive
same,outcome,[3],inactive
same,max response,[4],-3.33%
same,Potency,[5],inactive
same,Potency,[6],inactive
same,Potency,[7],inactive
same,Potency,[8],inactive
same,Potency,[9],inactive
same,outcome,[10],inactive
same,Potency,[11],inactive
same,Potency,[12],inactive
same,Potency,[13],inactive
same,Potency,[14],inactive
same,outcome,[15],inactive
same,Potency,[16],inactive
same,Potency,[17],inactive
same,Potency,[18],inactive
same,Potency,[19],inactive
same,Potency,[20],inactive
CCCCNCCCC,Potency,[1],inactive
same,Potency,[2],inactive
same,outcome,[3],inactive
same,max response,[4],1.62%
same,Potency,[5],inactive
same,Potency,[6],inactive
same,Potency,[7],inactive
same,Potency,[8],inactive
same,Potency,[9],inactive
same,outcome,[10],inactive
same,Potency,[11],inactive
same,Potency,[12],inactive
same,Potency,[13],inactive
same,Potency,[14],inactive
same,outcome,[15],inactive
same,Potency,[16],inactive
same,Potency,[17],inactive
same,Potency,[18],inactive
same,Potency,[19],inactive
same,Potency,[20],inactive
